Here are results for 40 compounds from PubChem BioAssay (NCI).

This is part of a sample that, as a whole, favours compounds with a hit. Of some 79,000 tested, about 15% had one in any assay. Unmarked numbers belong to inactive results. Rule as the data show it: active = growth inhibition above about 70%; inactive = the rest.

This assay is described as follows: NCI Yeast Anticancer Drug Screen. Data for the rad50 strain (AID 155).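 Also: 0% = growth of vehicle-only cultures of the same strain.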 The conditions noted are these: S. cerevisiae rad50 strain growth inhibition; at 50.0 µM; hits give high values. The method, then:
Growth inhibition of yeast strains with defined genetic alterations is measured as a screen for potential anti-cancer activity. Selected strains with alterations in DNA damage repair or cell cycle control were exposed to compounds and growth inhibition was measured relative to vehicle treated controls. The strain used in this assay is rad50
With `CN(C)CCOC(=O)c1ccc(N)cc1`, the growth inhibition was -6.35%. With `CC1(O)CC2C(CC1SCCO)C2(C)C` (stereo not given), the growth inhibition was -30.4%. Take `CCCCCCCCCCCCCCCC(=O)NCC(=O)NC1C(CO)OC(Nc2ncnc3nc[nH]c23)C(O)C1O` (stereo not given): the growth inhibition was 61.8%. Consider `COC(=O)C(=O)C(/C=N/C(=S)NC1CCCCC1)=C(\O)c1ccc(F)cc1`, for which the growth inhibition was -32.3%. Then `CCCCCCCC/C=C\CCCCCCCC(=O)OC(C)CC(=O)N(C)C` (stereo not given), with -18.1%. `CCOC(=O)NC(C)=O`: the growth inhibition was -10.4%. With `COc1cc2ccc1-c1cc(ccc1O)CC1c3cc4c(cc3CCN1C)Oc1c(OC)cc3c(c1O4)C(C2)N(C)CC3` (stereo not given), the growth inhibition is 1%. In the case of `NC[C@H]1Nc2ccccc2[C@@H](O)C1O` (stereo not given in full), the growth inhibition was 14.6%. With `CC(=N\N=C\c1ccccn1)/C(C)=N/N=C(C)/C(C)=N/N=C/c1ccccn1`, the growth inhibition is 29.1%. To `CCNC(CCCC1CCCCC1)C(=O)O` (stereo not given) belongs -0.9%; to `CN1C(=O)C23CCCN2C(=O)C1(C)SC(=N)S3` (stereo not given), 2.35%.

Turning to `Cc1ccc(-n2cnc3c(Cl)ncnc32)cc1`, the growth inhibition was -18.1%. To `CN(C)CCCC[N+](C)(C)Cc1ccc(C[N+](C)(C)CCCC[N+](C)(C)Cc2ccc(CCl)cc2)cc1` belongs -9.7%; to `COc1ccc(/C=C2\CCCC3=C2NC(=S)NC3c2ccc(OC)cc2)cc1` (stereo not given), 24.8%; to `CCOC(=O)c1cc(C)[nH]n1`, -37.9%. As for `CSc1n[nH]c(-c2cccs2)n1`, the growth inhibition is -6.6%.

Take `CN=C1N[N+]2=CCCCC2S1` (stereo not given): the growth inhibition is 17.8%.

On to `COC1OC(COS(=O)(=O)c2ccc(C)cc2)C(OS(=O)(=O)c2ccc(C)cc2)C1OCc1ccccc1` (stereo not given), for which the growth inhibition was -2.35%. Consider `C1=C(c2ccccc2)c2ccccc2CC1`, for which the growth inhibition is -10.3%. In the case of `Cc1cccc(NC(=O)CSc2nnc(-c3ccc(N=Cc4ccc(Cl)cc4)cc3)o2)c1`, the growth inhibition is 6.3%. `COC(=O)C1c2ccccc2CC(=O)N1NC(C)=O` (stereo not given): the growth inhibition is 15.6%. Take `CC(=O)Nc1ccc(/C=N/Nc2nc3ccccc3s2)cc1`: the growth inhibition is -10.3%. Then `O=C1c2ccccc2N2OC3(N4CCOCC4)CCCC3C12c1ccccc1` (stereo not given), with 57.5%; and `COc1cc(/C=N/NC(=O)C(=O)N/N=C/c2cc(OC)c(OC)c(OC)c2)cc(OC)c1OC`, with -20.4%; and `CCOC(=O)C(c1ccccc1)N(CCCN(CC)CC)c1ccccc1` (stereo not given), with -10.8%.

As to `CC(=O)Nc1nc(C)c(CCCOc2ccc([N+](=O)[O-])cc2)c(Cl)n1`, the growth inhibition was 1.65%.

As to `CN1C(=O)C(Cc2cnc[nH]2)NC1=S` (stereo not given), the growth inhibition is 11.5%.

On to `CC1CC(C[N+](=O)[O-])CC2(C1)OCCO2` (stereo not given), for which the growth inhibition was -1.5%. Then `[O-][N+]1=CCCC1`, with 4.4%; and `CCCCCCCC[N+](C)([O-])CCCCCC[N+](C)([O-])CCCCCCCC` (stereo not given), with 63.6%.

For `CCCCC(C)NC(=O)c1ccccc1` (stereo not given), the growth inhibition is 4.3%. `CC(C)COC1CN=NN1/C=C1\CCOC1=O` (stereo not given): the growth inhibition was -4.2%. Turning to `O=c1cc(CC(O)(c2ccccc2)c2ccccc2)cc[nH]1`, the growth inhibition is 16.1%.

As for `C=C(C)CBr`, the growth inhibition is -17.1%.

Regarding `CC(=O)CSc1cc(C)c2ccccc2n1`, the growth inhibition is -6.6%. To `CC(=O)NCC1CCCO1` (stereo not given) belongs 2.65%; to `CCOc1cc(/C=N\NC(=S)N/N=C/c2ccc(O)c(OCC)c2)ccc1O`, -15.2%; to `O=C(C(c1ccccc1)C(F)(F)F)N1CCCC1` (stereo not given), 7.4%. Then `CC(C)OC(=O)c1ccc(NCC2=CC(=O)C=CC2=O)cc1`, with 39.1%. `CC1CCC2(OC1)OC1CC3C4CCC5CC(O)CCC5(C)C4C(=O)C(O)C3(C)C1C2C` (stereo not given): the growth inhibition was 39.5%.
